Screens (PubChem)
An excerpt weighted towards active compounds, which were near 1.5% of everything screened.
CCHFV vOTU inh: blocks the CCHF virus ovarian tumor domain protease; CCHFV vOTU protease, Pep-AMC fluorescence; inhibition, % at 11.5 µM; 0.55% of 370,000 active; in the data active = inhibition above about 30%
SARS 3CLpro inh: SARS-CoV 3CLpro protease inhibition. inhibition, % at 6 µM. recombinant SARS-CoV 3CLpro, quenched FRET peptide cleavage. P0C6X7. AID 1706. 0.14% of 290,000 active; in the data active = inhibition above about 12%
RecA intein inh: blocks M. tuberculosis RecA intein splicing; P9WHJ3; cell-free RecA intein splicing, fluorescence; inhibition, % (concentration not given with the values); 0.75% of 290,000 active; in the data active = inhibition above about 30%
Target sequence (P9WHJ3 whole entry, looked up): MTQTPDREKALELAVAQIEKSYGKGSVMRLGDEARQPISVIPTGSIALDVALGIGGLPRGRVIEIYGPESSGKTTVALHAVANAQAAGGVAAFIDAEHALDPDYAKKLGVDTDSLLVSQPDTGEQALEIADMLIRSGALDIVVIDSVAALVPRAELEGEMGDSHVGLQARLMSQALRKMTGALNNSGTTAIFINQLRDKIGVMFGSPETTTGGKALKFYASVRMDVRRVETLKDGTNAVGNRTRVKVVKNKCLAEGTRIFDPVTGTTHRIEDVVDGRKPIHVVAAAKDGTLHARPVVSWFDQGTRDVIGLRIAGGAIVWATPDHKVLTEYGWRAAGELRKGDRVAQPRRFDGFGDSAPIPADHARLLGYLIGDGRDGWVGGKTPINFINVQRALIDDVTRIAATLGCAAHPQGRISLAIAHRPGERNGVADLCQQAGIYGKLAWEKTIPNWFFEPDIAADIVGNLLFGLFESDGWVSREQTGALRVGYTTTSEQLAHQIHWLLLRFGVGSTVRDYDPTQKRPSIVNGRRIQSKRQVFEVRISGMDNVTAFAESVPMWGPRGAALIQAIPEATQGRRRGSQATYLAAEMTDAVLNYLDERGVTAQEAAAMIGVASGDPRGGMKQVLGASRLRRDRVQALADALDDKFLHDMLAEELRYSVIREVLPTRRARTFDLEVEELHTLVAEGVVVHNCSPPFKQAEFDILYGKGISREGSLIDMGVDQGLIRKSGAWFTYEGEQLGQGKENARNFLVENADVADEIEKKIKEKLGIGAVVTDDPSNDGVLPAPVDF
DUSP3 inh: blocks human VHR1 dual specificity phosphatase | P51452 | recombinant VHR phosphatase, pNPP absorbance | inhibition, % at 13.3 µM | 0.52% of 290,000 active; in the data active = inhibition above about 50%
GFP chromophore: counter-screen: blocks GFP chromophore formation; EC50, µM; 83% of 2,100 active; cell-free GFP chromophore formation, fluorescence; shares compounds with RecA intein inh; call rule not given here
A number is an active result; – = inactive; · = no result given.

SMILES	CCHFV vOTU inh	SARS 3CLpro inh	RecA intein inh	DUSP3 inh	GFP chromophore
Oc1ccccc1/C=N/Nc1nn[nH]n1	–	–	–	–	·
CN1CCc2cc3c(c4c2C1Cc1ccccc1-4)OCO3 (stereo not given)	–	–	54.7	–	0.869
Cc1[nH][nH]c(=O)c1C(c1ccc(-c2ccc(Cl)c(Cl)c2)o1)c1c(C)[nH][nH]c1=O	43	–	97	–	0.66
C[C@@H]1[C@H](O)[C@@H](C)/C=C/C=C/C=C/C=C/C=C/C=C/C=C/[C@H](OC2O[C@H](C)[C@@H](O)[C@H](N)[C@@H]2O)C[C@@H]2O[C@](O)(C[C@@H](O)C[C@@H](O)[C@H](O)CC[C@@H](O)C[C@@H](O)CC(=O)O[C@H]1C)C[C@H](O)[C@H]2C(=O)O (stereo not given in full)	–	·	·	·	·
CN(C)S(=O)(=O)c1cccc(C(=O)N/N=C\c2ccnc3ccccc23)c1	–	·	·	·	·
Fc1ccc(Sc2nc(-c3ccccc3)nnc2C(F)(F)F)cc1	–	–	71	–	0.89
CCc1c(C(=O)NC(C)C2CCCO2)csc1C (stereo not given)	–	–	–	–	·
CC(C)(C)c1ccc(/C=C(\c2nc3ccccc3[nH]2)S(=O)(=O)c2ccccc2)cc1	·	·	82	·	6.6
COC(=O)c1ccccc1S(=O)(=O)N1CCC(NC(=O)c2ccccc2)CC1	–	–	45	–	–
COc1ccc(Br)cc1[C@H]1[C@H]2C=CC[C@@H](C)[C@@H]2C(=O)N1Cc1ccccc1	–	·	34	–	–
CCOC(=O)c1c(CSC(=N)N)n(-c2ccccc2)c2cc(Br)c(OC(C)=O)cc12	–	–	47.7	–	20.4
Cn1cnc(S(=O)(=O)N2CCCCC2c2cc(C(=O)NCc3ccc(Cl)c(Cl)c3)no2)c1 (stereo not given)	–	·	·	·	·
Cc1nn(-c2ccccc2)c2c1C1(C(=O)N3c4c(cccc41)C(C)CC3(C)C)C(C#N)=C(N)O2 (stereo not given)	–	–	49	–	9.7
CCN(CC)C(=O)CC[C@@H]1CC[C@]2(CCCN(Cc3ccccn3)C2)O1	–	·	·	·	·
CC(C)(CCl)C(=O)Nc1ccc(OC(F)(F)F)cc1	–	–	–	–	·
CCOC(=O)c1c(C)nn(-c2ccc(NC(=O)/C=C/C(=O)O)cc2)c1C	–	–	–	–	·
CC(C)(C)OC(=O)[C@H](Cc1ccccc1)NC(=O)c1nc[nH]c1C(=O)N[C@@H](CCCCN)C(=O)OC(C)(C)C	–	·	·	·	·
Cc1ccc(S(=O)(=O)NCCCCCC(=O)Nc2ccccc2)cc1	–	–	–	–	·
CSc1nnc(NC(=O)c2nc(S(=O)(=O)Cc3cccc(C)c3)ncc2Cl)s1	–	–	81.4	–	18.2
O=C(NC1CCCC1)C(c1ccc(Cl)cc1)N(Cc1ccc(F)cc1)C(=O)CCl (stereo not given)	·	–	67.1	–	2.71
O=C(O)c1cccc(Cn2c(Cl)c(/C=N/NC(=O)c3ccccc3)sc2=O)c1	–	–	–	–	·
N#CC1=C(N)N(c2ccccc2)C(c2cccc([N+](=O)[O-])c2)C1(C#N)C#N (stereo not given)	–	–	39	–	24
Nc1ccc2c(S(=O)(=O)O)cccc2c1S(=O)(=O)O	–	·	·	·	·
CCOc1ccc(NC(=O)C(c2ccccn2)N(C(=O)CCl)c2ccc(F)cc2)cc1 (stereo not given)	·	–	66.4	–	15.1
COCCN(CCOC)C(=O)[C@@H](Cc1ccccc1)NC(=O)[C@H]1O[C@@H](n2ccc(N)nc2=O)[C@H](O)[C@@H]1O	–	·	·	·	·
SMILES	CCHFV vOTU inh	SARS 3CLpro inh	RecA intein inh	DUSP3 inh	GFP chromophore
O=C1C(Cl)=C(NCCCN2CCOCC2)C(=O)c2ccccc21	–	·	·	·	·
O=c1cc(-c2ccc(Cl)cc2)[nH][nH]1	–	–	94	–	1.9
Nc1nc(CN2CCN(c3ccccn3)CC2)nc(Nc2ccc(Cl)cc2)n1	–	–	–	–	·
COc1ccc(N(CC(=O)Nc2ccccc2OC)S(=O)(=O)c2ccc(OC)c(OC)c2)cc1	–	–	–	–	·
O=C(NC1CCCC1)C(c1ccc(F)cc1)N(Cc1ccc(Cl)cc1)C(=O)CCl (stereo not given)	–	–	59.1	–	6.99
CCC(=O)OCCNc1cc(SCCC(=O)OC)c2nonc2c1[N+](=O)[O-]	–	–	45.3	–	26.2
CC(C)c1nnc(NC(=O)c2nc(S(=O)(=O)Cc3ccc(F)cc3)ncc2Cl)s1	–	–	82.3	–	16.2
Nc1ccc2ncccc2c1	–	–	70.1	–	16
CCC(C(=O)Nc1ccncc1)c1ccccc1 (stereo not given)	–	–	–	–	·
Cc1ccc(Sc2ccc(NC(=O)CCl)cc2)c(C)c1	–	–	89.9	–	8.1
COc1ccc(NC(=O)/C(Cl)=C(/Cl)S(=O)(=O)Cc2ccccc2)cn1	–	–	76.4	–	7.45
CCOC(=O)C1=C(C)NC2(O)c3ccccc3C(=O)C12O (stereo not given)	–	–	33	–	28
N#Cc1c(Cl)c(Cl)c2nnc(-c3ccc(Br)cc3)n2c1Cl	–	–	49.0	–	5.15
O=C(CCl)N(c1ccccc1)c1ccccc1	–	–	80	–	22
CCc1cccc(NC(=O)Cn2cccc2)c1	–	–	–	–	·
CC(=O)OCCNc1cc(N2CCN(C)CC2)c2noc3c2c1C(=O)c1ccccc1-3	–	–	·	–	·
CC(=O)OC12CCCN(C1)/C(=C/c1ccc(Cl)cc1)C2 (stereo not given)	–	·	·	·	·
